# From PubChem
# ASK1 primary: human ASK1 kinase inhibition, primary screen | AID 1159602 | AlphaScreen MKK6 phosphorylation by ASK1, luminescence | inhibition, % at 7.44 µM | Q99683 | hit rate 0.99% among 22,000; in the data active means inhibition above about 35%;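 further: 0% = median of compound wells and 100% = no enzyme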
# ULK1 primary: blocks human autophagy kinase ULK1 | O75385 | AlphaScreen Atg13 phosphorylation by ULK1, luminescence | inhibition, % at 5.96 µM | hit rate 1.9% among 30,000 | AID 1259251; in the data active means inhibition above about 43%;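 further: 0% = median of compound wells and 100% = no enzyme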
# * = called active by the depositor; · = no result given; ! = a repeat was not active. An excerpt weighted towards active compounds, which were near 2.5% of everything screened.
SMILES,ASK1 primary,ULK1 primary
NC(=O)c1ccccc1Nc1cc(NC(=O)Cc2ccc3c(c2)OCO3)ncc1C(F)(F)F,19,-23
COc1ccc(C)cc1NC(=O)Nc1cnn(-c2cccc(C(=O)Nc3cc(OC)c(OC)c(OC)c3)c2)c1,-18,-5
Cc1cncc2cccc(S(=O)(=O)N3CCCNC[C@@H]3C)c12,-9,81*!
CNC(=O)c1ccccc1Nc1cc(NC(=O)Cc2ccc3c(c2)OCO3)ncc1C(F)(F)F,12,55*
CC(C)n1cnc2c(Nc3ccccc3)nc(NC3CCC(O)CC3)nc21 (centres undefined),2,56*
CS(=O)(=O)c1ccc(-c2ccnc(Nc3ccc(C(N)C(F)(F)F)cc3)n2)cc1 (centres undefined),-21,20
CC(C)n1c(N2CCC(N3CCOCC3)CC2)nc2c(NCc3ccccc3)ncnc21,-15,-2
COc1cc(Nc2cc(N3CCN(Cc4ccc5c(c4)OCO5)CC3)nc(N)n2)cc(OC)c1OC,-7,-12
CC(=O)Nc1ccc(NC(=O)Cc2cn(-c3ccc(NCCCN4CCCC4=O)nn3)c3ccccc23)cc1,5,44*
CC(C)NC(=O)c1cccc(NC(=O)Nc2ccc(-c3ncnc4nc[nH]c34)cc2)c1,26,19
CC(C)n1cnc2c(NCCc3ccc(O)cc3)nc(Nc3ccc(N4CCOCC4)cc3)nc21,23,-2
CCN(CC)C(=O)C1CCCN(c2cc(C(=O)Nc3ccccc3)ccn2)C1 (centres undefined),6,-2
Nc1cccc(-c2ccc(C(=O)NCCc3ccc(O)cc3)s2)c1,7,43*
N[C@@H](C(=O)N1CCC(C(=O)Nc2ccc3[nH]ncc3c2)C1)c1ccccc1 (some centres undefined),-6,20
CC(=O)Nc1ccc(NC(=O)c2ccnc(N3CCc4ccccc4C3)c2)cc1,15,-1
CCOC(=O)C1CCN(Cc2ccc3c(c2)CCO3)CC1,·,-2
CCCNC(=O)c1cccc(NCc2cccnc2)n1,1,-6
CC(C)n1cnc2c(NC3CCN(Cc4ccccc4)CC3)nc(Nc3ccncn3)nc21,12,15
O=C(Nc1ccccc1)Nc1cnn(-c2ccc3c(c2)C(Nc2ccc(N4CCOCC4)cc2)CCC3)c1 (centres undefined),6,45*
Cc1[nH]ncc1-c1ccc(NC(=O)C2COc3ccc(F)cc3C2)c(N(C)CCN(C)C)c1 (centres undefined),-6,2
Cc1ncn(-c2ccc(Nc3nccc(-c4cc(F)cc(-c5cnoc5)c4)n3)cc2)n1,16,19
CNC(=O)c1ccccc1Nc1cc(Nc2ccc(C(=O)N(C)C)cc2C)ncc1C(F)(F)F,-27,78*
CN(C)CCn1c(C2COc3ccccc3C2)nc2cc(F)c(-c3ccncc3)cc21 (centres undefined),6,1
N#Cc1cc(-c2ccnc(Nc3ccc(-n4cnc(N5CCC(O)CC5)n4)cc3)n2)ccc1N1CCC(O)CC1,-9,72*
CC(=O)Nc1ccc(O)cc1,·,-2
SMILES,ASK1 primary,ULK1 primary
Cc1cc(Nc2ccc(N3CCOCC3)cc2)nc(N2CCN(c3ccccn3)CC2)n1,46*,4
CS(=O)(=O)N(Cc1ccc(C(=O)O)cc1)c1cccc(Cl)c1,·,0
O=C(Nc1ccc(F)c(F)c1N1CCC2(CC1)OCCO2)c1ccc(Br)o1,-18,53*
O=C(NCc1cccnc1)c1ccnc(NCCN2CCOCC2)c1,-15,-14
CC(C)n1cnc2c(Nc3ccccc3)nc(Nc3ccncn3)nc21,-5,50*
O=C(NCCN1CCOCC1)c1cccc(-n2ncc3cc(Nc4ccccc4OC(F)F)ccc32)c1,0,-18
CC(=O)Nc1ccccc1Nc1cc(Nc2ccc3c(c2)CC(=O)N3)ncc1C(F)(F)F,-12,82*
c1ccc(OCCNc2nc(Nc3ccc(-n4ccnc4)cc3)nc3nc[nH]c23)cc1,-10,53*
c1nc2nc(Nc3ccc(N4CCOCC4)cc3)nc(Nc3ccc(N4CCOCC4)cc3)c2[nH]1,20,14
O=C(NCCCN1CCCC1=O)c1cccc(Nc2cnccn2)n1,-16,10
COc1ccc(Nc2nccc(-c3cncc(N4CCOCC4)c3)n2)cc1OC,21,47*
COc1ccc(CC(=O)Nc2cc(Nc3ccccc3NC(C)=O)c(C(F)(F)F)cn2)cc1,7,41
Fc1cc(-c2nc(Nc3ccc(Cn4ccnc4)cc3)ncc2F)cc(N2CCOCC2)c1,13,26
O=C(Nc1ccc(N2CCOCC2)cc1)c1csc(Nc2ccc(N3CCOCC3)cc2)n1,-8,32
CNC(=O)c1ccccc1Nc1cc(NCc2ccccc2)ncc1C(F)(F)F,6,55*
CCCNc1nc(Nc2cc(OC)c(OC)c(OC)c2)nc2nc[nH]c12,-41,59*
NC(CO)C(=O)NNCc1ccc(O)c(O)c1O (centres undefined),·,65*
c1ccc2[nH]c(CNc3nc(Nc4ccc(-n5ccnc5)cc4)nc4c3ncn4-c3ccsc3)nc2c1,1,37
CC(=O)c1cccc(-c2nc(Nc3ccc(N4CCOCC4)cc3)c3ncn(C(C)C)c3n2)c1,25,56*
CN(C)CCN(C)c1nc(C2COc3ccccc3O2)nc2ccc(-c3cn[nH]c3)cc12 (centres undefined),28,12
Cc1nc(C)n(-c2ccc(Nc3nccc(-c4cc(F)cc(-c5ccnn5C)c4)n3)cc2)n1,5,-1
Cc1nc(C)n(-c2ccc(Nc3nccc(-c4cccc(-n5ccnc5)c4)n3)cc2)n1,-72,-92
CNC(=O)c1ncccc1Nc1cc(Nc2ccc3c(c2)NC(=O)C3)ncc1C(F)(F)F,9,4
CC(=O)Nc1ccc(Nc2nc(Nc3ccc4ncccc4c3)nc3c2ncn3C(C)C)cc1,-8,34
CNC(=O)c1ncccc1Nc1cc(Nc2ccc3c(c2)CC(=O)N3)ncc1C(F)(F)F,23,11
SMILES,ASK1 primary,ULK1 primary
COc1cccc2cc(-c3csc(NC(=O)c4c(F)cccc4F)n3)oc12,·,-9
C[C@H]1c2cccc(O)c2C(O)=C2C(=O)[C@]3(O)C(O)=C(C(N)=O)C(=O)[C@@H](N(C)C)[C@@H]3[C@@H](O)[C@@H]21,·,52*
CNC(=O)c1ccccc1Nc1cc(NC(=O)Cc2ccc(N)cc2)ncc1C(F)(F)F,10,68*
COc1cc2nc(Nc3ccncc3)nc(Nc3ccc(N4CCOCC4)cc3)c2cc1OC,42*,-4
Cc1ncn(-c2ccc(Nc3ncc4ccnc(-c5ccccc5)c4n3)cc2)n1,2,0
CS(=O)(=O)Nc1ccc(-c2ccnc(Nc3ccc(-n4ccnn4)cc3)n2)cc1,-28,66*
Nc1cccc(-c2nc(NC3CCN(Cc4ccccc4)CC3)c3[nH]cnc3n2)c1,-15,13
NC(=O)c1ccc(-c2cccc(C(=O)NCCOc3ccccc3)c2)cc1,5,-19
O=C(Nc1ccc(N2CCOCC2)cc1)c1ccc2nc(Nc3ccccn3)sc2c1,-32,52*
FC(F)(F)c1ccc(Nc2nc(Nc3ccc(N4CCOCC4)cc3)c3[nH]cnc3n2)cc1,25,29
COc1ccc(-c2nc3c(Nc4ccc(Oc5ccccc5)cc4)ncnc3n2C(C)C)cc1,0,-1
COc1ccc(-c2nc(NC3CC3)c3[nH]cnc3n2)cn1,-2,6
COc1cccc(CNC(=O)c2c(C)nc3ccc(-c4ccc5nc(C)c(C(=O)NCc6cccc(OC)c6)n5c4)cn23)c1,42*,8
CCCc1nc(C(C)(C)O)c(C(=O)OCc2oc(=O)oc2C)n1Cc1ccc(-c2ccccc2-c2nn[nH]n2)cc1,·,-4
Cc1cnc(-c2ccccc2)nc1Nc1ccc(N2CCOCC2)cc1,13,9
Cc1nc(NCCc2c[nH]c3ccccc23)cc(-c2ccncc2)n1,·,4
